The text below walks through data of PubChem BioAssay (NCATS).

The structures appear in SMILES notation. Results filed as inconclusive are left out. Entries that show only a call come without a potency. The source made the active and inactive calls. Calls come from the whole dose curve; as a rule, active = well fitted curve in the direction sought with a large enough effect; inconclusive = small, poorly fitted or top-dose-only effect, or another doubt; inactive = no such curve, though single readings can be large; an effect the other way counts as inactive or inconclusive.

One assay in a line: qHTS assay for measurement of the activity of small molecule inhibitors on Zika virus induced Caspase-3 activity in human astrocytoma cells (AID 1224859). The settings on record: SNB-19 ZIKV-induced caspase-3/7, luminescence, 6 h; series mostly up to 45.7 µM. A digest of the protocol: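 SNB-19 astrocytoma cells, 250/well, pretreated 1 h with compounds, then Zika virus at 2 FFU/cell for 6 h at 37 C; Caspase-Glo 3/7 luminescence after 30 min; percent inhibition normalised to uninfected and infected controls.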
On to `CC(=O)O[C@]1(C(C)=O)CC[C@H]2[C@@H]3C=C(Cl)C4=CC(=O)CC[C@]4(C)[C@H]3CC[C@@]21C`, for which the call was inactive.

As for `N=C(N)N1CCc2ccccc2C1`, the activity change, negative = inhibition was -0.144% [at 4.53 µM] (inactive).

Consider `O=C(NC1CCN(CCc2c[nH]c3ccccc23)CC1)c1ccccc1`, for which the compound was classed as inactive.

Take `OC(C#CCN1CCCC1)(c1ccccc1)c1ccccc1`: the compound was called inactive.

For the compound `CC(=O)Nc1ccc(OCC(O)CNC(C)C)cc1` (configuration not stated), the result was inactive.

On to `CCCc1ncc(C[n+]2ccccc2C)c(N)n1`, for which the outcome was inactive.

`COc1cc(N)c(Cl)cc1C(=O)NC1CCN(Cc2ccccc2)CC1`: the compound was classed as inactive.

In the case of `CCN(CC)CCOC(=O)C1(c2ccccc2)CCCC1`, the compound was classed as inactive.

For the compound `CCCCc1cc2ccccc2c(OCCN(C)C)n1`, the outcome was inactive.

With `C#C[C@]1(O)CC[C@H]2[C@@H]3[C@H](C)CC4=C(CCC(=O)C4)[C@H]3CC[C@@]21C`, the compound was called inactive.

`CCN(CC)CCOC(=O)C(Cc1cccc2ccccc12)CC1CCCO1` (configuration not stated): the outcome was inactive.

Turning to `N#CCC(=O)NN`, the result was inactive.

In the case of `CC(C)(C)CC(C)(C)c1ccc(O)c(-n2nc3ccccc3n2)c1`, the outcome was inactive.

Consider `CCN1CCCC(OC(=O)C(c2ccccc2)c2ccccc2)C1` (configuration not stated), for which the outcome was inactive.

Consider `CO[C@H]1C=CO[C@@]2(C)Oc3c(C)c(O)c4c(O)c(c(/C=N/N5CCN(C)CC5)c(O)c4c3C2=O)NC(=O)/C(C)=C\C=C[C@H](C)[C@H](O)[C@@H](C)[C@@H](O)[C@@H](C)[C@H](OC(C)=O)[C@@H]1C`, for which the call was inactive.

Take `Cc1cccc(C)c1NC(=O)CN1CCCCCC1`: the result was inactive.

Regarding `Cn1c(=O)c2[nH]c(Br)nc2n(C)c1=O`, the outcome was inactive.

As for `c1ccc(-c2nc[nH]c2-c2ccccc2)cc1`, the compound was called inactive.

Consider `COc1ccc(CN(CCN(C)C)c2ncccn2)cc1`, for which the outcome was inactive.

In the case of `C[N+]1(CC2COC(c3ccccc3)(C3CCCCC3)O2)CCCCC1` (configuration not stated), the call was inactive.

Regarding `CCCCCCCCCCCCCCCC(=O)O`, the outcome was inactive.

Take `CN1CCN(c2cc3c(cc2F)c(=O)c(C(=O)O)cn3-c2ccc(F)cc2)CC1`: the compound was classed as inactive.

Regarding `O=C(O)P(=O)(O)O`, the result was inactive.

With `FC(F)(F)C(F)(F)C(F)(F)C(F)(F)C(F)(F)C(F)(F)C(F)(F)C(F)(F)Br`, the outcome was inactive.

Consider `Cc1ccc(O)c([C@H](CCN(C(C)C)C(C)C)c2ccccc2)c1`, for which the call was inactive.

For the compound `Cl/C(=C\n1cncn1)c1ccc(Cl)cc1Cl`, the call was inactive.

As to `CC(C)(C)NCC(O)COc1cccc2c1C[C@H](O)[C@H](O)C2` (some centres not stated), the outcome was inactive.

`Oc1c(Cl)cc(Cl)c(Cl)c1Cc1c(O)c(Cl)cc(Cl)c1Cl`: the compound was called inactive.

Turning to `CC(=O)O[C@]1(C(C)=O)CC[C@H]2[C@@H]3C=C(C)C4=CC(=O)CC[C@]4(C)[C@H]3CC[C@@]21C`, the compound was classed as inactive.

`Clc1cccc(C(c2ccc3nc[nH]c3c2)n2ccnc2)c1` (configuration not stated): the compound was classed as inactive.

For the compound `Cc1cc2c(OCC(CNC(C)(C)C)OC(=O)c3ccccc3)cccc2[nH]1` (configuration not stated), the call was inactive.

For `CCCCCCCCCCCCCC(=O)OC(C)C`, the result was inactive.

Consider `Cc1ccc(-c2ncc(Cl)cc2-c2ccc(S(C)(=O)=O)cc2)cn1`, for which the compound was classed as inactive.

In the case of `CCOc1ccc(NC(C)=O)cc1`, the outcome was inactive.

For the compound `COc1ccccc1N1CCN(CCCCNC(=O)c2ccc(-c3ccc(C(C)=O)cc3)cc2)CC1`, the outcome was inactive.

In the case of `COc1ccc2c(c1)c1c3n2CCN(C)C3=NCC1`, the compound was classed as inactive.

The next assay is described as follows: qHTS assay to identify small molecule inhibitors of chordoma cells - UCH-1 (AID 1259355). Note: nearly all actives have a fitted effect of over 55% in size. Note: potency is the fitted concentration of half-maximal effect. As to conditions: UCH-1 chordoma viability, CellTiter-Glo, 48 h, combination, with auranofin plus four topoisomerase inhibitors; series mostly up to 46.1 µM. A digest of the protocol:
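A 48hr growth-inhibition format: each drug tested at 15 concentrations together with added auranofin, camptothecin, doxorubicin, rubitecan and topotecan, with cell viability quantified as CellTiter-Glo luminescence.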
For `CC(=O)O[C@]1(C(C)=O)CC[C@H]2[C@@H]3C=C(Cl)C4=CC(=O)CC[C@]4(C)[C@H]3CC[C@@]21C`, the Potency result is “inactive”.

For the compound `N=C(N)N1CCc2ccccc2C1`, the Potency result is “inactive”.

With `O=C(NC1CCN(CCc2c[nH]c3ccccc23)CC1)c1ccccc1`, the Potency entry was “inactive”.

Regarding `OC(C#CCN1CCCC1)(c1ccccc1)c1ccccc1`, the Potency entry was “inactive”.

On to `CC(=O)Nc1ccc(OCC(O)CNC(C)C)cc1` (configuration not stated), for which the Potency result is “inactive”.

For the compound `CCCc1ncc(C[n+]2ccccc2C)c(N)n1`, the Potency result is “inactive”.

On to `COc1cc(N)c(Cl)cc1C(=O)NC1CCN(Cc2ccccc2)CC1`, for which the Potency result is “inactive”.

Consider `CCN(CC)CCOC(=O)C1(c2ccccc2)CCCC1`, for which the Potency result is “inactive”.

For the compound `CCCCc1cc2ccccc2c(OCCN(C)C)n1`, the Potency entry is “inactive”.

Turning to `C#C[C@]1(O)CC[C@H]2[C@@H]3[C@H](C)CC4=C(CCC(=O)C4)[C@H]3CC[C@@]21C`, the Potency result is “inactive”.

Take `CCN(CC)CCOC(=O)C(Cc1cccc2ccccc12)CC1CCCO1` (configuration not stated): the Potency result is “inactive”.

As for `N#CCC(=O)NN`, the Potency entry is “inactive”.

In the case of `CC(C)(C)CC(C)(C)c1ccc(O)c(-n2nc3ccccc3n2)c1`, the Potency result is “inactive”.

Consider `CCN1CCCC(OC(=O)C(c2ccccc2)c2ccccc2)C1` (configuration not stated), for which the Potency entry is “inactive”.

Take `CO[C@H]1C=CO[C@@]2(C)Oc3c(C)c(O)c4c(O)c(c(/C=N/N5CCN(C)CC5)c(O)c4c3C2=O)NC(=O)/C(C)=C\C=C[C@H](C)[C@H](O)[C@@H](C)[C@@H](O)[C@@H](C)[C@H](OC(C)=O)[C@@H]1C`: the Potency result was “inactive”.

For `Cc1cccc(C)c1NC(=O)CN1CCCCCC1`, the Potency result was “inactive”.

In the case of `Cn1c(=O)c2[nH]c(Br)nc2n(C)c1=O`, the Potency result is “inactive”.

For the compound `c1ccc(-c2nc[nH]c2-c2ccccc2)cc1`, the Potency result is “inactive”.

With `COc1ccc(CN(CCN(C)C)c2ncccn2)cc1`, the Potency entry was “inactive”.

With `C[N+]1(CC2COC(c3ccccc3)(C3CCCCC3)O2)CCCCC1` (configuration not stated), the Potency entry is “inactive”.

Turning to `CCCCCCCCCCCCCCCC(=O)O`, the Potency entry was “inactive”.

Consider `CN1CCN(c2cc3c(cc2F)c(=O)c(C(=O)O)cn3-c2ccc(F)cc2)CC1`, for which the Potency entry is “inactive”.

Take `O=C(O)P(=O)(O)O`: the Potency result was “inactive”.

For the compound `FC(F)(F)C(F)(F)C(F)(F)C(F)(F)C(F)(F)C(F)(F)C(F)(F)C(F)(F)Br`, the Potency result is “inactive”.

For `Cc1ccc(O)c([C@H](CCN(C(C)C)C(C)C)c2ccccc2)c1`, the Potency entry is “inactive”.

On to `Cl/C(=C\n1cncn1)c1ccc(Cl)cc1Cl`, for which the Potency entry was “inactive”.

For `CC(C)(C)NCC(O)COc1cccc2c1C[C@H](O)[C@H](O)C2` (some centres not stated), the Potency entry was “inactive”.

As to `Oc1c(Cl)cc(Cl)c(Cl)c1Cc1c(O)c(Cl)cc(Cl)c1Cl`, the Potency is 25.1 µM (active).

For `CC(=O)O[C@]1(C(C)=O)CC[C@H]2[C@@H]3C=C(C)C4=CC(=O)CC[C@]4(C)[C@H]3CC[C@@]21C`, the Potency entry is “inactive”.

As for `Clc1cccc(C(c2ccc3nc[nH]c3c2)n2ccnc2)c1` (configuration not stated), the Potency entry is “inactive”.

Take `Cc1cc2c(OCC(CNC(C)(C)C)OC(=O)c3ccccc3)cccc2[nH]1` (configuration not stated): the Potency entry was “inactive”.

As to `CCCCCCCCCCCCCC(=O)OC(C)C`, the Potency entry is “inactive”.

Regarding `Cc1ccc(-c2ncc(Cl)cc2-c2ccc(S(C)(=O)=O)cc2)cn1`, the Potency result was “inactive”.

For `CCOc1ccc(NC(C)=O)cc1`, the Potency result is “inactive”.

As to `COc1ccccc1N1CCN(CCCCNC(=O)c2ccc(-c3ccc(C(C)=O)cc3)cc2)CC1`, the Potency result is “inactive”.

On to `COc1ccc2c(c1)c1c3n2CCN(C)C3=NCC1`, for which the Potency result was “inactive”.
